This is part of a sample that, as a whole, favours compounds with a hit. Of some 83,000 tested, about 20% had one in any assay.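 Method: cells in 96-well plates; compound added at one concentration; 48 h incubation; percent growth measured; values under 10 scored active.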 Unmarked numbers belong to inactive results. Calls of active or inactive are those of the source.
Assays:
Assay in all cases: NCI-60 one-dose screen, 48 h (100 = growth as untreated, 0 = no growth, -100 = all killed)
Conditions in all cases: 10 µM unless noted
NCI-H23 lung = tested on: NCI-H23 lung
NCI-H322M lung = tested on: NCI-H322M lung
HOP-62 NSCLC = tested on: HOP-62 NSCLC
NCI-H460 lung = tested on: NCI-H460 lung
HOP-92 NSCLC = tested on: HOP-92 NSCLC
NCI-H522 lung = tested on: NCI-H522 lung
A549/ATCC NSCLC = tested on: A549/ATCC NSCLC
786-0 renal = tested on: 786-0 renal
COLO 205 colon = tested on: COLO 205 colon
DU-145 prostate = tested on: DU-145 prostate
K-562 leukemia = tested on: K-562 leukemia
MALME-3M melanoma = tested on: MALME-3M melanoma
MDA-MB-231 breast = tested on: MDA-MB-231 breast
RXF 393 renal = tested on: RXF 393 renal
SF-268 CNS = tested on: SF-268 CNS
SF-295 CNS = tested on: SF-295 CNS
SF-539 CNS = tested on: SF-539 CNS
UACC-257 melanoma = tested on: UACC-257 melanoma
M14 melanoma = tested on: M14 melanoma
HCT-15 colon = tested on: HCT-15 colon

Compound	growth (NCI-H23 lung)	growth (NCI-H322M lung)	growth (HOP-62 NSCLC)	growth (NCI-H460 lung)	growth (HOP-92 NSCLC)	growth (NCI-H522 lung)	growth (A549/ATCC NSCLC)	growth (786-0 renal)	growth (COLO 205 colon)	growth (DU-145 prostate)	growth (K-562 leukemia)	growth (MALME-3M melanoma)	growth (MDA-MB-231 breast)	growth (RXF 393 renal)	growth (SF-268 CNS)	growth (SF-295 CNS)	growth (SF-539 CNS)	growth (UACC-257 melanoma)	growth (M14 melanoma)	growth (HCT-15 colon)
O=C(c1nc2ccccc2[nH]1)C1[C@@H](c2cccc(O)c2)C2CC3CCCCC3N2[C@@]12C(=O)Nc1cc(Cl)ccc12 (stereo not given in full)	48.6%	61.6%	60.3%	13.1%	55%	51.9%	27.2%	35.2%	63.5%	43.7%	21.5%	32.1%	34.7%	1.99% (active)	49.5%	37.2%	48.7%	48.9%	29.2%	40.7%
CC1CCCCN1CCCNC(=O)c1ccc2c(c1)sc1nc(-c3ccc(F)cc3)cn12 (stereo not given)	92.1%	107%	90.9%	102%	83.1%	102%	108%	78.8%	98%	105%	77%	98.3%	75.2%	91.7%	92.8%	109%	98.6%	124%	97.1%	104%
CCCCNc1nc(NC(C)(C)C)nc(NC(C)(C)C)n1	47.9%	97.8%	84.1%	82.5%	48.6%	52.8%	56.3%	48.2%	63.5%	74.6%	20.8%	87.3%	72%	-7.69% (active)	91.7%	-19.5% (active)	51%	81%	57.5%	57.6%
COC(=O)/C(CCC=C(C)C)=C1\[C@@H](OC(C)=O)C[C@@]2(C)[C@H]1CC(=O)[C@H]1[C@@]3(C)CC[C@H](NCc4ccccc4)[C@@H](C)[C@@H]3CC[C@@]12C	93.4%	103%	87.3%	88.8%	49.7%	108%	81.7%	65.9%	60%	96.5%	28.8%	92.5%	90.5%	69.4%	79.6%	98.2%	82.9%	99.7%	89.7%	72.1%
NCCOc1ncccc1/C=C1\c2ccccc2-c2ccc([N+](=O)[O-])cc21	-68.1% (active)	-23.4% (active)	-60.1% (active)	-46.1% (active)	-39.5% (active)	-20% (active)	-58.6% (active)	-85.8% (active)	-50.5% (active)	-34.4% (active)	2.88% (active)	-80.4% (active)	-42.3% (active)	-88.6% (active)	-12.9% (active)	-36.6% (active)	-83% (active)	5.4% (active)	-63.3% (active)	-26.4% (active)
O=C(Nc1ccc(C23CC4CC(CC(c5ccccc5)(C4)C2)C3)cc1)c1cccs1	71.4%	92.5%	119%	69.9%	86.5%	59.9%	72.9%	78.7%	91.4%	84.7%	26.5%	84.5%	87.5%	77.5%	103%	105%	92%	75.4%	71.1%	60.2%
Cn1cc([C@@H]2Nc3ccc4[nH]ncc4c3[C@H]3[C@H]4CCC(C4)[C@H]32)c(C(F)(F)F)n1	90.6%	89.5%	53%	27.9%	64.1%	2.48% (active)	41.1%	59.1%	52.7%	72.9%	15.7%	40.2%	61.6%	53.4%	53%	37.7%	41.1%	50.1%	27.5%	30.8%
CC(C)C[C@H](C(=O)N[C@H](C(N)=O)C(C)C)N1CC=CCN(OCc2ccccc2)S1(=O)=O	111% [2.5 µM]	105% [2.5 µM]	99.3% [2.5 µM]	110% [2.5 µM]	82.9% [2.5 µM]	86.4% [2.5 µM]	94.5% [2.5 µM]	102% [2.5 µM]	105% [2.5 µM]	131% [2.5 µM]	100% [2.5 µM]	113% [2.5 µM]	93.4% [2.5 µM]	111% [2.5 µM]	108% [2.5 µM]	114% [2.5 µM]	99.9% [2.5 µM]	91.2% [2.5 µM]	100% [2.5 µM]	104% [2.5 µM]
